This is part of a sample that, as a whole, favours compounds with a hit. Of some 79,000 tested, about 15% had one in any assay. Unmarked numbers belong to inactive results. Calls of active or inactive are those of the source. Rule as the data show it: active = growth inhibition above about 70%; inactive = the rest.

Test [1] in a line: NCI Yeast Anticancer Drug Screen. Data for the rad50 strain (AID 155).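 Also: 0% = growth of vehicle-only cultures of the same strain.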 The following applies: S. cerevisiae rad50 strain growth inhibition; at 50.0 µM; active compounds read high. In outline:
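Growth of the mutant yeast was measured after compound exposure and referenced to vehicle-treated cultures.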

The nature of test [2]: NCI Yeast Anticancer Drug Screen. Data for the mec2-1 strain (AID 157). To be noted: S. cerevisiae mec2-1 strain, at 50.0 µM, active compounds read high. In outline:
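mec2-1 yeast strain, carrying an alteration in DNA damage repair or cell cycle control, was exposed to compounds; growth inhibition was measured relative to vehicle-treated controls.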

Test [3] is described as follows: NCI Yeast Anticancer Drug Screen. Data for the sgs1 mgt1 strain (AID 161).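 Also: 0% = growth of cultures given vehicle only.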 To be noted: S. cerevisiae sgs1 mgt1 strain, at 50.0 µM, active compounds read high. In outline:
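Percent growth inhibition was derived by comparing compound-exposed mutant yeast with vehicle-exposed cultures. The strain carries alterations in DNA damage repair.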

Test [4] in a line: NCI Yeast Anticancer Drug Screen. Data for the cln2 rad14 strain (AID 165).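 Also: 0% = growth equal to vehicle treated cultures.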 To be noted: S. cerevisiae cln2 rad14 strain, at 50.0 µM, active compounds read high. In outline: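 Yeast carrying cln2 and rad14 alterations (cell cycle control and DNA damage repair) were exposed to compounds. Growth inhibition was measured against vehicle-treated controls.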
Test [5] can be described thus: NCI Yeast Anticancer Drug Screen. Data for the bub3 strain (AID 167). To be noted: S. cerevisiae bub3 mutant strain, at 50.0 µM, active compounds read high. In outline:
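Whole-cell yeast assay. The mutant strain was incubated with compounds, and growth inhibition was determined by comparison with vehicle-treated cells.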

The nature of test [6]: NCI Yeast Anticancer Drug Screen. Data for the mlh1 rad18 strain (AID 175). The following applies: S. cerevisiae mlh1 rad18 strain growth inhibition; at 50.0 µM; active compounds read high. In outline: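 Growth inhibition of the yeast strain was measured after compound exposure and expressed relative to vehicle-treated controls. The strain carries defined defects in DNA damage repair.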

In the case of `C[C@@H]1C(=O)CC2(O)[C@@]13C[C@@H](OC(=O)[C@@H]3O)[C@@H](C)[C@@]21COC1=O` (stereo partly specified), the growth inhibition in test [1] was 13.8%; in test [2], 14.2%; in test [3] it was -20.6%; in test [4], -6.65%; in test [5] it was -28.1%.

As for `CCCCCCCCCCCCN1CCCN(CCCCCCCCCCCC)CC1`, the growth inhibition was 56.7% in test [1]; 99.2% (active) in test [2]; 7.45% in test [3]; 96.7% (active) in test [4]; 98.7% (active) in test [5].

Turning to `O=C(O)CCCc1ccc2c(c1)CC1(C2)Cc2cc3c(cc2C1)CCCC3`, the growth inhibition in test [1] was -11.7%; in test [2], -32.4%; in test [3], -16.9%; in test [4] it was 24.2%; in test [5] it was 18.4%.

For `O=C(N/N=C\c1ccccn1)Nc1ccc(N=Nc2ccccc2)cc1`, the growth inhibition in test [1] was 6.55%; in test [2] it was -9.85%; in test [3], -1.65%; in test [4], -3.9%; in test [5], 5.75%.

Regarding `CCN(CC)CCNc1cccc(Cl)c1`, the growth inhibition in test [1] is 60.1%; in test [2] it was 9.25%; in test [3] it was 34.4%; in test [4] it was 25.2%; in test [5], 29.1%.

As to `O=C1C=C(Nc2ccccc2C(=O)CC(=O)C(=O)Nc2ccc(Cl)c(Cl)c2)c2ccccc2C1=O`, the growth inhibition in test [1] was -14.1%; in test [2], 5.7%; in test [3], 3.2%; in test [4], -30.9%; in test [5] it was -24.2%.

As for `NS(=O)(=O)c1cccc(C(F)(F)F)c1`, the growth inhibition was -7.95% in test [1]; -37.9% in test [2]; -13.6% in test [3]; -21.7% in test [4]; -16.4% in test [5].

With `CCOc1ccc(CO)cc1`, the growth inhibition in test [1] was 8.5%; in test [2], 0.2%; in test [3] it was 8.55%; in test [4], 34%; in test [5], -8.95%.

For the compound `CC12CCC3c4ccc(OC(=O)c5ccccc5)cc4CCC3C1CC(O)C2` (stereo unspecified), the growth inhibition in test [1] was -5.5%; in test [2], 38.1%; in test [3], 50.2%; in test [4], 42.7%; in test [5], 69.6%.

As for `Cc1ccccc1NC(=O)CC(=O)NNC(Sc1ccccc1)c1cc(N=Nc2ccc(Br)cc2)ccc1O` (stereo unspecified), the growth inhibition in test [1] is 19.3%; in test [2], 14.1%; in test [3], 27.1%; in test [4], -3.95%; in test [5] it was 17.9%.

In the case of `Cc1ccc(SC(F)(F)C(F)C(F)(F)F)cc1` (stereo unspecified), the growth inhibition in test [1] is -4.65%; in test [2], -3.6%; in test [3] it was -7.75%; in test [4], 9.45%; in test [5], 7.9%.

In the case of `CCCCCCC1(C)OCC(c2ccccc2)O1` (stereo unspecified), the growth inhibition in test [1] is -0.1%; in test [2], -33.5%; in test [3], 5.95%; in test [4] it was -11.7%; in test [5], 2.2%.

On to `CC1OC(OCc2ccc(-c3ccccc3)cc2)CC(N)C1O` (stereo unspecified), for which the growth inhibition in test [1] is -1.9%; in test [2], 28.9%; in test [3], 24.6%; in test [4], -6.85%; in test [5], 29.6%.

Regarding `COc1cc2ccnc(C#N)c2cc1OCc1ccccc1`, the growth inhibition was -60.1% in test [1]; -12.3% in test [2]; -10.7% in test [3]; -6.15% in test [4]; -14.2% in test [5].

`O=C(Cl)C1CC=C2c3ccccc3CCC2C1C(=O)Cl` (stereo unspecified): the growth inhibition in test [1] is 0.85%; in test [2], 19.1%; in test [3] it was 8.1%; in test [4], -3.05%; in test [5], 15.1%.

Take `ClCCCCOC1CCCCO1` (stereo unspecified): the growth inhibition was -4.6% in test [1]; 5.35% in test [2]; 4.9% in test [3]; 2.7% in test [4]; -12.7% in test [5].

On to `N=C(N)SCc1ccc(Cl)cc1Cl` (tested in a mixture with another compound), for which the growth inhibition in test [1] was 34.1%; in test [2], 12.3%; in test [3], 6.35%; in test [4], 3.05%; in test [5], 7.9%; in test [6], 26.4%.

`COc1cc2c(cc1OC)C(C(=O)O)C(c1ccccc1)N(C)C2=O` (stereo unspecified): the growth inhibition is -36.8% in test [1]; -11.8% in test [2]; -6.5% in test [3]; 19.4% in test [4]; -13.2% in test [5]; 3.25% in test [6].

As for `NC(=O)CS(=O)Cc1cccc(Br)c1` (stereo unspecified), the growth inhibition was -13.9% in test [1]; -11.2% in test [2]; -17.6% in test [3]; 7.35% in test [4]; -1.5% in test [5]; 6.5% in test [6].

As to `c1ccc2c(-c3c[nH]c4ccccc34)c[nH]c2c1`, the growth inhibition in test [1] was 16.8%; in test [2], -1.5%; in test [3], -3.05%; in test [4], -27.2%; in test [5], -8.75%; in test [6], 15.3%.

`O=C(NCc1cccnc1)C1COc2cc(-c3cc(=O)c4ccccc4o3)ccc2O1` (stereo unspecified): the growth inhibition was -9.55% in test [1]; -18.9% in test [2]; -23.9% in test [3]; -5.25% in test [4]; -6.95% in test [5]; -49% in test [6].

As to `CCOC1OC(C(O)CO)C(O)C1O` (stereo unspecified), the growth inhibition in test [1] was -16.9%; in test [2] it was -18.8%; in test [3] it was 5.25%; in test [4], -39.9%; in test [5], -18%; in test [6], -17%.

Values taken from PubChem BioAssay (NCI).
